Results filed as inconclusive are left out. The source made the active and inactive calls. Calls come from the whole dose curve; as a rule, active = well fitted cell-killing curve with a large enough effect; inconclusive = small, poorly fitted or top-dose-only effect, or effect the other way; inactive = flat fitted curve, though single readings scatter.
Assays:
Assay in all cases: Primary qHTS to identify gynecologic anti-cancer compounds using libraries of approved drugs and bioactive compounds (AID 1345084); note: nearly all actives have a fitted effect of over 55% in size
C33A = settings: Gynecologic cancer cell panel viability, ATPlite luminescence, 48 h; series mostly up to 57.5 µM
Outline: (§1)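 ATP-based viability (ATPlite), 1,000 cells/well, 16 h pre-incubation, 48 h compound at 37 C, 5% CO2, 15 min RT before read.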

CAOV3 = settings: Gynecologic cancer cell panel viability, ATPlite luminescence, 48 h; series mostly up to 57.5 µM
Outline: as §1

CASKI = settings: Gynecologic cancer cell panel viability, ATPlite luminescence, 48 h; series mostly up to 57.5 µM
Outline: as §1

Es-2 = settings: Gynecologic cancer cell panel viability, ATPlite luminescence, 48 h; series mostly up to 57.5 µM
Outline: as §1

HeLa = settings: Gynecologic cancer cell panel viability, ATPlite luminescence, 48 h; series mostly up to 57.5 µM
Outline: as §1

Hek293T = settings: Gynecologic cancer cell panel viability, ATPlite luminescence, 48 h, control line for the selectivity index; series mostly up to 57.5 µM
Outline: as §1
% is set by controls: 0 for no effect and ±100 for the full control effect.

CC1(C)CCCC2(C)C1C(O)C=C(CO)C2(O)C(=O)O (centres undefined)
inactive: Potency (C33A) | Potency (CAOV3) | Potency (CASKI) | Potency (Es-2) | Potency (HeLa) | Potency (Hek293T)

FC(F)(F)c1cc(C(F)(F)F)c2ccc3nc(-c4nnco4)cn3c2n1
inactive: Potency (C33A) | Potency (CAOV3) | Potency (CASKI) | Potency (Es-2) | Potency (HeLa) | Potency (Hek293T)

C=C1C(O[C@@H]2O[C@H](CO)[C@@H](O)[C@H](O)[C@@H]2O)CC2C(C)(C)C(O)CCC2(C)C1CC/C(C)=C\CO (some centres undefined)
inactive: Potency (C33A) | Potency (CAOV3) | Potency (CASKI) | Potency (Es-2) | Potency (HeLa) | Potency (Hek293T)

CC(C)c1nc(N(C)S(C)(=O)=O)nc(-c2ccc(F)cc2)c1/C=C/[C@@H](O)C[C@@H](O)CC(=O)O
inactive: Potency (C33A) | Potency (CAOV3) | Potency (CASKI) | Potency (Es-2) | Potency (HeLa) | Potency (Hek293T)

O=C(OCC12OC1C=CC(OC(=O)c1ccccc1)C2O)c1ccccc1 (centres undefined)
inactive: Potency (C33A) | Potency (CAOV3) | Potency (CASKI) | Potency (Es-2) | Potency (HeLa) | Potency (Hek293T)

CC(C)[C@H]1CCC(CO)=C[C@@H]1/C=C(\CO)C(=O)O
inactive: Potency (C33A) | Potency (CAOV3) | Potency (CASKI) | Potency (Es-2) | Potency (HeLa) | Potency (Hek293T)

CC(C)(O)c1ccc2c(c1)C(=O)CC1[C@](C)(CO)CCC[C@]21C (some centres undefined)
inactive: Potency (C33A) | Potency (CAOV3) | Potency (CASKI) | Potency (Es-2) | Potency (HeLa) | Potency (Hek293T)

C=C(C)C(C)C1OC23CC4(CO2)C(CCC2C5(C)CCC(OC6OCC(O)C(OC7OC(CO)C(O)C(OC8OCC(O)C(O)C8O)C7O)C6OC6OC(CO)C(O)C6O)C(C)(C)C5CCC24C)C3C(C)(O)C1OC(C)=O (centres undefined)
inactive: activity change, negative = cytotoxicity (C33A) 2.75% [at 11.6 µM] | activity change, negative = cytotoxicity (CAOV3) 4.55% [at 11.6 µM] | activity change, negative = cytotoxicity (CASKI) 5.79% [at 11.6 µM] | activity change, negative = cytotoxicity (Es-2) 0.0055% [at 11.6 µM] | activity change, negative = cytotoxicity (HeLa) 1.27% [at 11.6 µM] | activity change, negative = cytotoxicity (Hek293T) 12% [at 11.6 µM]

CC1(C)CCC[C@@]2(C)[C@H]1[C@H](O)C=C1COC(=O)[C@@]12O
inactive: Potency (C33A) | Potency (CAOV3) | Potency (CASKI) | Potency (Es-2) | Potency (HeLa) | Potency (Hek293T)

N#Cc1ccnc(N2C(=O)CC[C@H]2C(=O)N(c2cncc(F)c2)[C@H](C(=O)NC2CC(F)(F)C2)c2ccccc2Cl)c1
inactive: Potency (C33A) | Potency (CAOV3) | Potency (CASKI) | Potency (Es-2) | Potency (HeLa) | Potency (Hek293T)

C[C@@H]1O[C@@H](O[C@H]2[C@H](O[C@H]3[C@H](O[C@H]4CC[C@@]5(C=O)C(CC[C@]6(C)C5CC=C5C7CC(C)(C)C[C@@H](O)[C@]7(C)CC[C@]56C)C4(C)C)O[C@H](C(=O)O)[C@@H](O)[C@@H]3O)OC[C@@H](O)[C@@H]2O)[C@H](O)[C@H](O)[C@H]1O (some centres undefined)
inactive: activity change, negative = cytotoxicity (C33A) 7.86% [at 11.6 µM] | activity change, negative = cytotoxicity (CAOV3) 38.3% [at 11.6 µM] | activity change, negative = cytotoxicity (CASKI) 0.905% [at 11.6 µM] | activity change, negative = cytotoxicity (Es-2) 9.36% [at 11.6 µM] | activity change, negative = cytotoxicity (HeLa) 2.37% [at 11.6 µM] | activity change, negative = cytotoxicity (Hek293T) -7.04% [at 11.6 µM]

Cc1nnc(C(C)C)n1C1CC2CCC(C1)N2CC[C@H](NC(=O)C1CCC(F)(F)CC1)c1ccccc1 (some centres undefined)
inactive: Potency (C33A) | Potency (CAOV3) | Potency (CASKI) | Potency (Es-2) | Potency (HeLa) | Potency (Hek293T)

C[C@]1(O)CC[C@@H]2C(C(=O)O)=CO[C@@H](O[C@@H]3O[C@H](COC(=O)c4ccc(O)cc4)[C@@H](O)[C@H](O)[C@H]3O)[C@@H]21
inactive: Potency (C33A) | Potency (CAOV3) | Potency (CASKI) | Potency (Es-2) | Potency (HeLa) | Potency (Hek293T)

OC[C@H]1O[C@@H](OC(CCCCc2ccc(O)cc2)CCc2ccc(O)cc2)[C@H](O[C@@H]2OC[C@](O)(CO)[C@H]2O)[C@@H](O)[C@@H]1O (some centres undefined)
inactive: Potency (C33A) | Potency (CAOV3) | Potency (CASKI) | Potency (Es-2) | Potency (HeLa) | Potency (Hek293T)

CC(=O)O[C@H]1C[C@@H]2[C@]3(CC[C@]4(C)[C@@H](C5(C)CCC(C(C)(C)O)O5)[C@@H](O)C[C@@]24C)C[C@@]32CC[C@H](O[C@@H]3OC[C@@H](O)[C@H](O)[C@H]3O)C(C)(C)[C@H]12 (some centres undefined)
inactive: Potency (C33A) | Potency (CAOV3) | Potency (CASKI) | Potency (Es-2) | Potency (HeLa) | Potency (Hek293T)

CCCCCCc1cccc(NC(=O)[C@H](N)CCP(=O)(O)O)c1
inactive: activity change, negative = cytotoxicity (C33A) 10.1% [at 11.6 µM] | activity change, negative = cytotoxicity (CAOV3) 5.39% [at 11.6 µM] | activity change, negative = cytotoxicity (CASKI) 0.791% [at 11.6 µM] | activity change, negative = cytotoxicity (Es-2) 1.07% [at 11.6 µM] | activity change, negative = cytotoxicity (HeLa) 2.94% [at 11.6 µM] | activity change, negative = cytotoxicity (Hek293T) -0.817% [at 11.6 µM]

C[C@H]1[C@H](C)CC[C@]2(C(=O)O)CC[C@]3(C)C(=CC[C@@H]4[C@@]5(C)C[C@@H](O)[C@H](O)[C@@](C)(CO)[C@@H]5CC[C@]43C)[C@H]12
inactive: Potency (C33A) | Potency (CAOV3) | Potency (CASKI) | Potency (Es-2) | Potency (HeLa) | Potency (Hek293T)

C/C=C(\C)C(=O)O[C@H]1[C@H](O)[C@]2(COC(C)=O)[C@H](O)C[C@]3(C)C(=CCC4[C@@]5(C)CC[C@H](O[C@@H]6O[C@H](C(=O)O)[C@@H](O[C@@H]7O[C@H](CO)[C@@H](O)[C@H](O)[C@H]7O)[C@H](O)[C@H]6O[C@@H]6O[C@H](CO)[C@@H](O)[C@H](O)[C@H]6O)[C@](C)(CO)C5CC[C@]43C)[C@@H]2CC1(C)C (some centres undefined)
inactive: activity change, negative = cytotoxicity (C33A) 1.25% [at 11.6 µM] | activity change, negative = cytotoxicity (CAOV3) -14.1% [at 11.6 µM] | activity change, negative = cytotoxicity (CASKI) 1.43% [at 11.6 µM] | activity change, negative = cytotoxicity (Es-2) 5.46% [at 11.6 µM] | activity change, negative = cytotoxicity (HeLa) 15.8% [at 11.6 µM] | activity change, negative = cytotoxicity (Hek293T) 5.9% [at 11.6 µM]

C[C@@H]1CC[C@]2(C)C(C[C@@H](O)[C@H](O)[C@]23CO3)[C@@]1(C)CCc1ccoc1 (some centres undefined)
inactive: Potency (C33A) | Potency (CAOV3) | Potency (CASKI) | Potency (Es-2) | Potency (HeLa) | Potency (Hek293T)

From PubChem BioAssay (NCATS)
